Holding throughout (design): scale not given: direction of the effect not stated beside the values
Assay [1] has as its target Protein translocase subunit SecA (Escherichia coli (strain K12)) (UniProt P10408). The assay is described as follows: Assay to Identify E. coli SecA ATPase Inhibitors. Format: functional. As to conditions: 30 µM.
The target in assay [2] is T1, Ubiquitin-activating enzyme e1, putative (Leishmania donovani (strain BPK282A1)) (UniProt E9BSI1).
T1 sequence (whole entry): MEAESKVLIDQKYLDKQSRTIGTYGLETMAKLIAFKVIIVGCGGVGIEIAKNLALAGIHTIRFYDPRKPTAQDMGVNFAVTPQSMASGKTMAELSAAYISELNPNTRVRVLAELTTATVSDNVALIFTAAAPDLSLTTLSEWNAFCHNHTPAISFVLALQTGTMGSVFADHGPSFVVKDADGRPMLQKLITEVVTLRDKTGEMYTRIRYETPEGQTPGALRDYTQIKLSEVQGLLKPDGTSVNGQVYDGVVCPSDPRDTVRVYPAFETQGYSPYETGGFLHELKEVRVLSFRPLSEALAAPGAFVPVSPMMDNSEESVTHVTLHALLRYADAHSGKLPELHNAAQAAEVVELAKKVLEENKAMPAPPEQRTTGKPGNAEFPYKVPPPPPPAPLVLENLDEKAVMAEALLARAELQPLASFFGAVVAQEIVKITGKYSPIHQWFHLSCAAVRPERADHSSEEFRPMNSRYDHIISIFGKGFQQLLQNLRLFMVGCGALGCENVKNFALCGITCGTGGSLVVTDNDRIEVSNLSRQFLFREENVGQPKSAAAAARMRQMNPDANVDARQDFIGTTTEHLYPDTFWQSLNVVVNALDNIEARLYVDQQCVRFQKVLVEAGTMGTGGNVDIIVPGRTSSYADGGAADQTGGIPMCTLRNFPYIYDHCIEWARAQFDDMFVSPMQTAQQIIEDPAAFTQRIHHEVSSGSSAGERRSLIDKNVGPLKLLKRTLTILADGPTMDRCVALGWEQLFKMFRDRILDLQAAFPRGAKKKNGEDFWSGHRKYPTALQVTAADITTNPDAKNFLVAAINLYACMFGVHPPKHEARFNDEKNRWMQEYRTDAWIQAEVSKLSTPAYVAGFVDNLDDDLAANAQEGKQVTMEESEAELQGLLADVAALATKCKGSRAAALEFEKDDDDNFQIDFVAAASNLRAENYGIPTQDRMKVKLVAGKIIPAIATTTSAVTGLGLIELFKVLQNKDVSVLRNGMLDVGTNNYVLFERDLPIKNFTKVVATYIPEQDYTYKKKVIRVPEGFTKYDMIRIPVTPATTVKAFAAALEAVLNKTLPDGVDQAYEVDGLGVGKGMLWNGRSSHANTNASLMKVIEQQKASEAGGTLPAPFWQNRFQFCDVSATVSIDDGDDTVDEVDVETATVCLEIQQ
The assay is described as follows: Leishmania donovani Ubiquitin Activating Enzyme (LdE1). In kind it is functional. As to conditions: 30 µM.

The target in assay [3] is AMP-activated protein kinase, AMPK (Homo sapiens) (UniProt P54646+O43741+P54619+Q9UGJ0+Q9Y478+Q13131+Q9UGI9). In words: AMP-dependent Kinase enzyme assay. An in vitro enzyme assay that detects ADP turnover that is directly proportional to AMPK activity. This uses naive AMPK that is activated during the assay with MK-8722. Format: functional. The following applies: 30 µM.

Assay [4] has as its target Sialic acid-binding Ig-like lectin 9 (Homo sapiens) (UniProt Q9Y336). In words: Hs-Siglec9 ALPHAscreen SOP 20170721. As to conditions: 10 µM.
A further assay relates to Trypanosoma cruzi. In words: Trypanosoma cruzi phosphomannomutase and mannose-1-phosphate guanylyltransferase assay. The following applies: 10 µM. In kind it is functional.
Assay [5] concerns the target T2, Arginase-2, mitochondrial (Homo sapiens) (UniProt P78540).
T2 sequence (whole entry): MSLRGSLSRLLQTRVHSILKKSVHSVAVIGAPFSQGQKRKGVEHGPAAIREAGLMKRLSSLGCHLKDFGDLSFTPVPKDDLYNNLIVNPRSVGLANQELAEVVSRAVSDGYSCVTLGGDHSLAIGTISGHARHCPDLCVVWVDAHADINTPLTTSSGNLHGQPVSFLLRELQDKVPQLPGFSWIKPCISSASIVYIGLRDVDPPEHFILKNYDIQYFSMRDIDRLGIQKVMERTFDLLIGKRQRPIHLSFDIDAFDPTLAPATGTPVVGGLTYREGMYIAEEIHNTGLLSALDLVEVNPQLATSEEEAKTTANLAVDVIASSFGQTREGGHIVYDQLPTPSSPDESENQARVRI
The assay is described as follows: in vitro enzyme assay to detect the production of urea directly proportional to the activity of Arginase II. Also: in the data most compounds retested in dose-response had high values. Format: functional. The following applies: 33.3 µM.

Assay [6] addresses T3, Proteasome subunit beta (Trypanosoma cruzi) (UniProt O96673).
T3 sequence (whole entry): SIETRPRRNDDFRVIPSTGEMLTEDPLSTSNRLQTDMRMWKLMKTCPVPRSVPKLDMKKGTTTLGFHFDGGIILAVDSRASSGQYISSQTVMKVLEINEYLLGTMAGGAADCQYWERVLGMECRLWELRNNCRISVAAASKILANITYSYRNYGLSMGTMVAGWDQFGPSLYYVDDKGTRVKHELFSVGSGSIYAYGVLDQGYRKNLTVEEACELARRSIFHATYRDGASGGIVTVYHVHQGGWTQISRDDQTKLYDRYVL
In words: Trypanosoma cruzi proteasome chymotrypsin-like activity (TcProtChymo) assay. Also: in the data most compounds retested in dose-response had high values. Format: functional. The following applies: 9.37 µM.

The next assay is filed under the species Homo sapiens. In words: To identify inhibition of the IFN signalling (Jak-Stat) pathway via expression of an eGFP reporter gene under the control of an IFN-stimulated response element (ISRE) containing MxA promoter. In kind it is functional. The following applies: 30 µM. In general terms: A reporter such as luciferase makes a cellular process visible.
The target in assay [7] is T4, Tyrosyl-tRNA synthetase, putative (Trypanosoma cruzi (strain CL Brener)) (UniProt Q4DSP6).
T4 sequence (whole entry): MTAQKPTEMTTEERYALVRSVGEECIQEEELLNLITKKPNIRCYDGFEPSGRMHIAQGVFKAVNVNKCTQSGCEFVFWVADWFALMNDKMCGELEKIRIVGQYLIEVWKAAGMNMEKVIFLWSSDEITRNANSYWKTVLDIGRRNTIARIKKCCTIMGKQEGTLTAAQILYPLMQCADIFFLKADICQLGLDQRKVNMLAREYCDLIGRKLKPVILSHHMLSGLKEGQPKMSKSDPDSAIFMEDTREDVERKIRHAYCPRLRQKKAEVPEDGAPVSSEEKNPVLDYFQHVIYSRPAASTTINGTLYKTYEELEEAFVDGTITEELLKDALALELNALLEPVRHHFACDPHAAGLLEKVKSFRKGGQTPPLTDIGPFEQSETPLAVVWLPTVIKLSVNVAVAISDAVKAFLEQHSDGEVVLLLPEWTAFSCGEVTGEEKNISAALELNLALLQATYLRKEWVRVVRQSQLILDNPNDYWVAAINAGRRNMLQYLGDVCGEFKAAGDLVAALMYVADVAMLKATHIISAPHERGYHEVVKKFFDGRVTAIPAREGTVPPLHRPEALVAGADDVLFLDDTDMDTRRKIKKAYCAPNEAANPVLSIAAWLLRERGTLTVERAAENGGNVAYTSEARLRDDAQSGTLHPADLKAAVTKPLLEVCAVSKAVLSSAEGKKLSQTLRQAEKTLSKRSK
The assay is described as follows: Trypanosoma cruzi tyrosyl tRNA synthetase (TcYRS) _High Tyrosine SOP. Also: in the data most compounds retested in dose-response had high values. Format: functional. The following applies: 30 µM.

Assay [8] deals with T4, Tyrosyl-tRNA synthetase, putative (Trypanosoma cruzi (strain CL Brener)). In words: Trypanosoma cruzi tyrosyl tRNA synthetase (TcYRS) SOP. As to conditions: 30 µM. Format: functional.
For assay [9], the target named is Chromo domain-containing protein 1 (Saccharomyces cerevisiae (strain ATCC 204508 / S288c) (Baker's yeast)) (UniProt P32657). In words: ScCHD-1 Enzyme Inhibition Assay. Also: in the data most compounds retested in dose-response had high values. In kind it is functional. The following applies: 30 µM.
Chromo domain-containing protein 1 (Saccharomyces cerevisiae (strain ATCC 204508 / S288c) (Baker's yeast)), sequence (P32657 whole entry, the tested form may be a part): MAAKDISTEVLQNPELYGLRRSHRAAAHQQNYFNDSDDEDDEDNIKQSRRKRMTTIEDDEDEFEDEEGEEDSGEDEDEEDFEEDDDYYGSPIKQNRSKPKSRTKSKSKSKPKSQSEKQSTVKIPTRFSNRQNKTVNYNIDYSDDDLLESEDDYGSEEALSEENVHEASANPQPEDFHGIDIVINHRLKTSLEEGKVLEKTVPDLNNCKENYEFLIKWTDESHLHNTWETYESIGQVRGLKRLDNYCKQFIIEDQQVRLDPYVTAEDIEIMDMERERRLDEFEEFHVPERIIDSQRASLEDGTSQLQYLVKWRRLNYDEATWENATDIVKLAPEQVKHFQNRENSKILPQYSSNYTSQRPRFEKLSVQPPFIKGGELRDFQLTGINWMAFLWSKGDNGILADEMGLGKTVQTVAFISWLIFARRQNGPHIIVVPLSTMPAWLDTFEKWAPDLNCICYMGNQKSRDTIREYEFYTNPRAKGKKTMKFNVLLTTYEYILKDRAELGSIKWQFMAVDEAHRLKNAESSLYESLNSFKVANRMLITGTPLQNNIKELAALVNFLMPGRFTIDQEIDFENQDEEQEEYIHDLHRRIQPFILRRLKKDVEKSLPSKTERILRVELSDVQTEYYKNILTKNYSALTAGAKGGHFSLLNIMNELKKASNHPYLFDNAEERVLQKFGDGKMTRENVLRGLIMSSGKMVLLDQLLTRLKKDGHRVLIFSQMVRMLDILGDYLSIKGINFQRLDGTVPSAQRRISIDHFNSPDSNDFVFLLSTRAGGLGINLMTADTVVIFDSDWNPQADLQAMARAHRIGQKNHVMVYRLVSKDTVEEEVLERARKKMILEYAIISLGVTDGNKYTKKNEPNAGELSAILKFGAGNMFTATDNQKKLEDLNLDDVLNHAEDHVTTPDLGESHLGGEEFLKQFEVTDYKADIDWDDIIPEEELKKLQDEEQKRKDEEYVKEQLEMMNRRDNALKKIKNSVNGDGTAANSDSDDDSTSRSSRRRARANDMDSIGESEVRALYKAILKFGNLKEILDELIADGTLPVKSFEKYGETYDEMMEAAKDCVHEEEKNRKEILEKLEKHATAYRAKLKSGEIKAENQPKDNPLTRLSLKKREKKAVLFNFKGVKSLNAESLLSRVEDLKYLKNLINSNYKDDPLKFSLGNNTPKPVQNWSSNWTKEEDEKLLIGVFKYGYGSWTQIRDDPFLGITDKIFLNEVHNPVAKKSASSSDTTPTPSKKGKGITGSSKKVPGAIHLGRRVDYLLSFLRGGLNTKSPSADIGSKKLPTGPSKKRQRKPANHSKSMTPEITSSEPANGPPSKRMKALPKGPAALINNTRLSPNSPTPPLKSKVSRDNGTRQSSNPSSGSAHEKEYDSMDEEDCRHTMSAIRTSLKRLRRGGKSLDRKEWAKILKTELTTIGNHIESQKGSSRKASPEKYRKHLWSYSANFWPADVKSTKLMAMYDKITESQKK

For some of these results: Measured potencies and affinities stand elsewhere.

Protein translocase subunit SecA (Escherichia coli (strain K12)), sequence (P10408 whole entry): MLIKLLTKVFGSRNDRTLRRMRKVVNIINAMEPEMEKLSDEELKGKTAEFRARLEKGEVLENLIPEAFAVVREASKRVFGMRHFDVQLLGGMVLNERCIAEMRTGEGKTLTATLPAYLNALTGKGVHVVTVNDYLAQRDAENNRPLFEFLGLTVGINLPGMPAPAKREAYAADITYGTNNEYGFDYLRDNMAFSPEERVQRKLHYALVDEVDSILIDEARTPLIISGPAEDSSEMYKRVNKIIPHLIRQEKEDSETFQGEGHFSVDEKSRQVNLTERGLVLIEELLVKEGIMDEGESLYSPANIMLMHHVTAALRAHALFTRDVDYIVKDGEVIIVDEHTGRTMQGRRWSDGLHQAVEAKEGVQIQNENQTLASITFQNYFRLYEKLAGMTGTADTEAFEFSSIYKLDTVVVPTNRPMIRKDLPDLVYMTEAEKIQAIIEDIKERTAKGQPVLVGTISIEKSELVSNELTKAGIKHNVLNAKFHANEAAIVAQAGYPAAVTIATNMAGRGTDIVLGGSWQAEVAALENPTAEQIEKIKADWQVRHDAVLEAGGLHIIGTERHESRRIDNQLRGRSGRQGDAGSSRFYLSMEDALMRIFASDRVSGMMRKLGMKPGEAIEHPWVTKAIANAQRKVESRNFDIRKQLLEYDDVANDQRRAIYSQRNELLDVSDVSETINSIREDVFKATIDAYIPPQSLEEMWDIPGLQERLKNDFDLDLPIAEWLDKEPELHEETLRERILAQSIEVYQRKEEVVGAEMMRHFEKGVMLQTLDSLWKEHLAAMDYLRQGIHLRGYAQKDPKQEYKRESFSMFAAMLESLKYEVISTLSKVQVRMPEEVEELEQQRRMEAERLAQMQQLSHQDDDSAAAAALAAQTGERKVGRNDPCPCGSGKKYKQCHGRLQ
Sialic acid-binding Ig-like lectin 9 (Homo sapiens), sequence (Q9Y336 whole entry): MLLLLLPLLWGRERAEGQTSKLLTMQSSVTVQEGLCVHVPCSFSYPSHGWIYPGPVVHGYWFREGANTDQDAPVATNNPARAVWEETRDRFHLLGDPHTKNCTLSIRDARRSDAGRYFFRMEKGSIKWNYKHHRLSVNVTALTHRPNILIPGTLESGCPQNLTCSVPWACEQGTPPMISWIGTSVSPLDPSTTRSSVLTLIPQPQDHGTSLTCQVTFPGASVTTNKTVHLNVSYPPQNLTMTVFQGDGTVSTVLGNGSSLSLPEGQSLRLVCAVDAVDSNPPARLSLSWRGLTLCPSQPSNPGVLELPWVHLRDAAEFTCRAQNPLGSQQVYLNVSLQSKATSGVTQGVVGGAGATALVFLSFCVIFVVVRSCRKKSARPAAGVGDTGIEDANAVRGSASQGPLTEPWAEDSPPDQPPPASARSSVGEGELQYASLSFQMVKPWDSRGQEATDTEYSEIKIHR

On to `Cc1ccc(NC(=O)NCCCc2n[nH]c(N)c2C#N)cc1`, for which the Percent Effect in [1] was -1.33%; in assay [2], 15.2%; in assay [3] it was 3.73%; in assay [4] it was -1.97%; in the assay on Trypanosoma cruzi, -3.12%; in assay [5], 1.9%. Moreover, the Percent Effect in assay [6] was 13.5%; in the assay filed under Homo sapiens, 13.3%; in [7] it was 5.42%; in [8] it was 11.4%; in assay [9], -3.94%.
In the case of `Cc1oc(C(=O)O)cc1S(=O)(=O)Nc1ccc(Cl)c(F)c1`, the Percent Effect in [1] is -4.46%; in assay [2], 0%; in assay [3], 1.91%; in [4], 3.7%; in the assay with Trypanosoma cruzi, -5.24%; in [5] it was 2.85%. Further, the Percent Effect in assay [6] was -2.2%; in the assay listed under Homo sapiens, 27.1%; in assay [7] it was -2.91%; in assay [8], -4.88%; in [9], -4.31%.
Take `Cc1nn(C)c(N(C)C)c1CNCC(O)COc1ccc(F)cc1` (stereo not drawn): the Percent Effect is -3.9% in assay [1]; 2.74% in assay [2]; -7.44% in [3]; -8.06% in [4]; -1.57% with Trypanosoma cruzi; 0.909% in [5]. For the same compound, the Percent Effect was 12.2% in assay [6]; -14.5% in the assay listed under Homo sapiens; 4.3% in assay [7]; 12.5% in assay [8]; -3.3% in assay [9].
As for `CN(CCCc1ccccc1)Cc1nc2c(cnn2C)c(=O)[nH]1`, the Percent Effect is -1.94% in assay [1]; 8.11% in [2]; -7.46% in [3]; -2.26% in assay [4]; -7.26% in the assay with Trypanosoma cruzi; 2.4% in [5]. Also, the Percent Effect in assay [6] was 5.95%; in the assay filed under Homo sapiens it was 18.9%; in assay [7] it was 4.43%; in assay [8] it was 13.6%; in [9], -1.12%.
In the case of `N#Cc1cccnc1NCc1cccnc1N1CCC(C(N)=O)CC1`, the Percent Effect was -4.85% in assay [1]; 8.11% in assay [2]; -4.32% in assay [3]; 8.48% in [4]; 0.293% with Trypanosoma cruzi; -0.744% in assay [5]. For the same compound, the Percent Effect in [6] was 12.3%; in the assay filed under Homo sapiens it was 3.17%; in assay [7], 3.23%; in [8], 13.6%; in [9] it was 1.32%.
For `COc1cccc(OCCNCc2c(C)nn(C)c2N(C)C)c1`, the Percent Effect in assay [1] was -5.35%; in assay [2] it was 5.26%; in assay [3], -9.94%; in assay [4] it was 10.1%; in the assay with Trypanosoma cruzi, 1.5%; in assay [5] it was 1.92%. Moreover, the Percent Effect in assay [6] was 7.69%; in the assay listed under Homo sapiens it was -12%; in assay [7] it was 4.41%; in assay [8] it was 19.5%; in assay [9] it was -8.18%.
As to `O=C(CN1CCc2ccccc21)Nc1ccc(OC(F)F)cc1`, the Percent Effect in [1] is -2%; in [2], 1.39%; in assay [3], 0.216%; in assay [4] it was 8.48%; in the assay with Trypanosoma cruzi, -2.23%; in [5] it was 0.883%. In addition, the Percent Effect in assay [6] is 21.1%; in the assay filed under Homo sapiens it was 8.31%; in assay [7], 0%; in assay [8], -7.69%; in [9], 88.5%.
As for `NC(=O)c1cc(NC(=O)N2CCCCCC2)ccc1F`, the Percent Effect in assay [1] is -2.22%; in assay [2] it was 16.2%; in assay [3], 5.3%; in assay [4], 2.48%; in the assay with Trypanosoma cruzi, 2.15%; in assay [5], 30.4%. Besides, the Percent Effect in assay [6] was 11.1%; in the assay filed under Homo sapiens it was 44.5%; in assay [7] it was 6.93%; in assay [8], 13.4%; in assay [9] it was -2.07%.

(Values after ChEMBL document CHEMBL3988442, “University of Dundee, Small-Polar-MMV Screening Library” (2021).)
